Screening data: PubChem BioAssay, Center for Chemical Genomics, University of Michigan
Dicer inh – inhibitors of Dicer pre-microRNA processing, primary screen, biochemical, cat-ELCCA, chemiluminescence; Endoribonuclease Dicer (Homo sapiens), Q9UPY3; cat-ELCCA pre-miR-21 Dicer processing; active compounds read high; z-score at 25 µM; 6% of 47,000 active; AID 1347074, 2019; in the data active = z-score above about 3, passing the limit was not always enough;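 note: higher signal means more uncleaved substrate so more Dicer inhibition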
Target sequence (Q9UPY3 whole entry, looked up): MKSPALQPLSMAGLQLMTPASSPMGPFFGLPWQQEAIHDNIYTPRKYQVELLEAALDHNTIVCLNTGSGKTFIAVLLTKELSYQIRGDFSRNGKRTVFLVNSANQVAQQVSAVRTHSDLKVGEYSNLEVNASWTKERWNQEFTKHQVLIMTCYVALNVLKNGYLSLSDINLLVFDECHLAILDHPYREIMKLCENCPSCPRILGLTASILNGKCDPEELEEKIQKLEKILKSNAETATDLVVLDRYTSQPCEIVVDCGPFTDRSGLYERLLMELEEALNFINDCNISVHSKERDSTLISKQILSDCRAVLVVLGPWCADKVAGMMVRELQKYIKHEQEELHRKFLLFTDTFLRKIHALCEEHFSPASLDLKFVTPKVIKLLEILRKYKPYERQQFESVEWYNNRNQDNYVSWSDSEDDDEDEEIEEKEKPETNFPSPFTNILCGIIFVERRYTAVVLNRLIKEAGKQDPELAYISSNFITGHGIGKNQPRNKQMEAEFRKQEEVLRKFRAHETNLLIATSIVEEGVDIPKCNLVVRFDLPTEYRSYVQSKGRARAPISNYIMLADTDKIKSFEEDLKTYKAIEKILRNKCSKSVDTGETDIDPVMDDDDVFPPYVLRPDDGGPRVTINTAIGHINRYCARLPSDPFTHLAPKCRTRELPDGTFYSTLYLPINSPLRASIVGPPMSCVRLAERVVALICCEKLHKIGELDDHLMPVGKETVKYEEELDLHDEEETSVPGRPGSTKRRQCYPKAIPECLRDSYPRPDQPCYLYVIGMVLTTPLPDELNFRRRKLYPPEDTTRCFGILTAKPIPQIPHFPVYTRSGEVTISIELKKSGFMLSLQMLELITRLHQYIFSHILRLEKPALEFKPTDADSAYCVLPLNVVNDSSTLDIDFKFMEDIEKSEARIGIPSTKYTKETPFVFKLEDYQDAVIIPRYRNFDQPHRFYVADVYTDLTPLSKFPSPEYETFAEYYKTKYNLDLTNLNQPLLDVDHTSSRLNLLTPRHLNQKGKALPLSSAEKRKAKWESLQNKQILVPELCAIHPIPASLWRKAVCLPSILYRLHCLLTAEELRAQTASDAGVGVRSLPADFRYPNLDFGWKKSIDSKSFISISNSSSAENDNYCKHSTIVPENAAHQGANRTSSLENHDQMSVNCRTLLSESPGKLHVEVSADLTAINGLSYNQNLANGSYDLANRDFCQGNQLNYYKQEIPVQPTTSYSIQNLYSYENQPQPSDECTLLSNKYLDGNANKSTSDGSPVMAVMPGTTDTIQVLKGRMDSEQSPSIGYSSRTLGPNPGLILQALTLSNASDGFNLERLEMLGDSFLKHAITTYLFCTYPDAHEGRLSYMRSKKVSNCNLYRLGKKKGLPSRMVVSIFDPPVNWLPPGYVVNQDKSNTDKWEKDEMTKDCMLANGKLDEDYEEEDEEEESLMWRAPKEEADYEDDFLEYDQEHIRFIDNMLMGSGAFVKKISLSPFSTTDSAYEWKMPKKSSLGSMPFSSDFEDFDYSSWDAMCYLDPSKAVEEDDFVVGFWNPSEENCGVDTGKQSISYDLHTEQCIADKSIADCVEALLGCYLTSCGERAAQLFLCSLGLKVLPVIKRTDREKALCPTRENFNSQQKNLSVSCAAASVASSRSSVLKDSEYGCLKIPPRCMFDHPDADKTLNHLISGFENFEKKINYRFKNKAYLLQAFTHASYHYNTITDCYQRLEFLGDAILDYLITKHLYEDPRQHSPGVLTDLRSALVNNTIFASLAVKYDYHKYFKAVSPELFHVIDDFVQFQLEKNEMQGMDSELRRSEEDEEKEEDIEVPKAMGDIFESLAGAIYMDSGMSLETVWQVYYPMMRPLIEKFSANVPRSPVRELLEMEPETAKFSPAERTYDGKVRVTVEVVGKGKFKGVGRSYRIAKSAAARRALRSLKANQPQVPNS
A number is an active result; n = inactive. The entries come from a sample that favours hits as a whole.

SMILES	Dicer inh
Cc1ccc(S(=O)(=O)Nc2nc3ccc(N)cc3s2)cc1	8
C=CCOC(=O)C1=C(C)NC2=C(C(=O)CCC2)C1c1cc2c(cc1Cl)OCO2 (stereo not given)	n
COC(=O)c1ccccc1C(=O)c1ccc(Cl)cc1	n
COCCn1c2c(c(=O)[nH]c1=O)C(c1cccc(OC)c1)C1=C(N2)c2ccccc2C1=O (stereo not given)	n
CNC(=S)NNC(=O)c1ccc(Cl)cc1Cl	n
O=c1[nH]nc(Sc2cc(C(F)(F)F)ccn2)n1-c1ccccc1C(F)(F)F	n
N#CCCN(CCc1ccccn1)C(=O)Nc1ccc(F)cc1	n
CN(C(=S)NC(=O)c1ccccc1)c1ccc(OC(F)(F)F)cc1	n
Cc1ccc(C2Nn3c(C)nnc3SC2C(=O)N2CCOCC2)cc1 (stereo not given)	n
Cc1cc(Nc2ccccc2Cl)c2ccccc2n1	n
C#C[C@]1(OC(C)=O)CC[C@H]2[C@@H]3CCC4=CC(=NO)CC[C@@H]4[C@H]3CC[C@@]21CC	n
C=CCn1c2ccccc2c2nnc(SCC(=O)Nc3nnc(C(C)C)s3)nc21	n
CSc1nnc2c(n1)OC(c1c(F)cccc1Cl)N(C(C)=O)c1ccccc1-2 (stereo not given)	n
CC(C)(C)c1ccccc1NC(=O)Nc1nc(-c2ccc(F)c(F)c2)cs1	3.7
CN(C)CCCNC(=O)c1cc2c(n(-c3ccc(Cl)cc3)c1=O)CCCC2=O	n
O=C(Nc1nccs1)c1cc2ccccc2c(=O)o1	n
CCCOC(=O)C1=C(C)Nc2nnnn2C1c1ccccc1OCC (stereo not given)	3.4
CCOC(=O)c1ccccc1CSC(=N)N	n
O=c1c(Oc2ccccc2Br)c(C(F)(F)F)oc2cc(O)ccc12	n
Cc1cc(SCCS(=O)(=O)CCSc2cc(C)c(Cl)cc2C)c(C)cc1Cl	n
Cn1cnc([N+](=O)[O-])c1Sc1n[nH]c(=O)n1-c1ccccc1C(F)(F)F	n
COc1ccc(-c2c(C#N)c(N)nc3c2CCCCC3)cc1OC	n
CCO/C=C1/SC(=S)N(c2cc(OC)cc(C(F)(F)F)c2)C1=O	n
COc1ccc(C2N=C(N)Nc3nc(=O)c4ccccc4n32)cc1 (stereo not given)	n
CC1=C(C(=O)OCC2CCCO2)C(c2ccc3c(c2)OCO3)C2=C(CC(C)(C)CC2=O)N1 (stereo not given)	n
SMILES	Dicer inh
CN(C)S(=O)(=O)c1cc(C(=O)O)c(N2CCOCC2)cc1Cl	n
CCOc1ccc(S(=O)(=O)n2c(C)nc3ccccc32)cc1	n
Cc1nn(Cc2n[nH]c(=S)o2)c(C)c1Br	n
C=CCN1C(=O)/C(=C\c2ccccc2Cl)N=C1c1ccccc1	n
Cc1cc(C)c2ccc(C3C(=O)c4ccccc4C3=O)nc2c1	n
Cn1c(N)c(C(C[N+](=O)[O-])c2ccc(Cl)cc2Cl)c(=O)n(C)c1=O (stereo not given)	3.4
CC1=C(C(=O)OC2CCCC2)C(c2cccc3ccccc23)C2=C(CCCC2=O)N1 (stereo not given)	n
CC1=C(C(=O)OC(C)C)C(c2ccc(Cl)cc2)n2c(nc3ccccc32)N1 (stereo not given)	n
O=c1c(Cl)c(N2CCOCC2)cnn1-c1ccccc1	n
C=CCNc1nc(C2(C)CC3(CC(C)OC3=O)C(=O)O2)cs1 (stereo not given)	3.5
CC(C)OCC(O)Cn1c(NCc2ccco2)nc2c1c(=O)[nH]c(=O)n2C (stereo not given)	3.9
CSc1sc(-c2ccn[nH]2)c2c1C(=O)CC(C)(C)C2	n
Cc1ccc(Nc2nc(-c3ccc(O)cc3)cs2)nc1	4.4
Nc1cc(C(F)(F)F)ccc1NCc1ccccc1	n
O=C(O)c1ccc(N2C(=O)C3C4C=CC(CO)(O4)C3C2=O)cc1 (stereo not given)	n
O=[N+]([O-])c1cc(Br)c(Oc2cncc(Cl)c2)cc1Oc1cncc(Cl)c1	n
CCOC(=O)C1=NNC2C(=O)N(c3ccccc3)C(=O)C12 (stereo not given)	n
C=CCN(C#N)c1nc(NC(C)C)nc(NC(C)C)n1	6.5
COc1ccc(-n2c(/C=C/N(C)C)c([N+](=O)[O-])c3ccc(O)c(CN(C)C)c32)cc1	3.52
Cc1cc(=O)oc2cc(OS(=O)(=O)c3cc(Cl)c(Cl)cc3Cl)c(Cl)cc12	n
Cc1ccc(S(=O)(=O)N(C)C)cc1NC(=O)Nc1cccs1	n
O=C(O)c1nc(-c2ccccc2)n(-c2ccccc2)n1	5.4
O=S(=O)(c1ccc(F)cc1)N1CCN(Cc2ccc3c(c2)OCO3)CC1	3.2
N#Cc1c(NC(=O)c2ccc(Cn3cc(Cl)cn3)cc2)sc2c1CCCC2	n
COc1ccccc1-c1coc2cc(OC(=O)c3ccc(Cl)cc3)ccc2c1=O	n
SMILES	Dicer inh
O=C(c1cc(-c2ccc3c(c2)OCO3)nc2ccccc12)N1CCN(Cc2ccc3c(c2)OCO3)CC1	n
CC(C)(C)S(=O)(=O)/C(C#N)=C/Nc1ccc(OC(F)(F)F)cc1	n
CCOC(=O)c1oc2ccccc2c1CO	n
CCc1nnc(NC(=O)c2cc(Br)ccc2Cl)s1	n
N#C/C(=C\c1ccc(-c2cc(C(F)(F)F)cc(C(F)(F)F)c2)o1)C(=O)NCCc1c[nH]c2ccccc12	n
CCCCCCCNC(=O)Cn1cnc2c1c(=O)n(C)c(=O)n2C	4
O=S(=O)(c1ccccc1)N1CCN(Cc2ccc3c(c2)OCO3)CC1	n
COC(=O)c1sc2ccccc2c1OS(=O)(=O)c1ccc(C)cc1	n
c1ccc2[nH]c(CN3CCN(c4ncnc5sc6c(c45)CCCC6)CC3)nc2c1	n
N#Cc1c(OCC(F)(F)F)ccc(Sc2ncccn2)c1OCC(F)(F)F	n
Cn1c(/C=C/c2cccc3ccccc23)c([N+](=O)[O-])c(=O)n(C)c1=O	n
COc1ccc(O)c(C2=NN3C(C2)c2ccccc2OC3c2ccc(OC)c(O)c2)c1 (stereo not given)	n
Cn1c(=O)[nH]c(=O)c2c1nc(NCc1ccco1)n2CC(O)COc1ccccc1 (stereo not given)	n
Cc1ccc2ccc(C(Nc3ccccn3)c3cccs3)c(O)c2n1 (stereo not given)	n
CCOC(=O)C1=C(C)Nc2ncnn2C1c1ccc(OC)c(OC)c1 (stereo not given)	n
O=C1CC(c2cccc(F)c2)c2c(n[nH]c2-c2ccccc2)N1 (stereo not given)	n
CCOc1ccc(C2C3=C(CC(C)(C)CC3=O)Nc3nc(-c4ccc(OC)cc4)nn32)cc1 (stereo not given)	n
Cc1ccc(C2Nn3c(C)nnc3SC2C(=O)NCC2CCCO2)cc1 (stereo not given)	n
S=c1[nH]c(=S)c2cnc(N3CCOCC3)nc2[nH]1	3.4
CCCCCCNc1c2c3c(cccc3n(C)c1=O)C(=O)c1ccccc1-2	n
O=C(OCc1ccccc1)C1=NNC2C(=O)N(c3ccccc3)C(=O)C12 (stereo not given)	n
Cc1oc2ccc(NS(=O)(=O)c3ccc(F)cc3)cc2c1C(=O)O	n
Cc1ccnc(SCC(=O)n2c(C)c(C)c3ccccc32)n1	3.5
COC(=O)CSc1nc(C)nc2c1oc1ccccc12	n
COc1ccc(OCC(=O)Nc2ncccn2)cc1	n
SMILES	Dicer inh
Cc1cc(C)cc(Oc2c(C(F)(F)F)oc3cc(O)ccc3c2=O)c1	n
O=[N+]([O-])c1ccsc1SCCO	n
O=S(=O)(Nc1cccc(-c2cn3ccccc3n2)c1)c1ccc(Br)cc1	4.4
Cc1cc(NC(=O)C2CCN(C(=O)OCc3ccccc3)CC2)n(C)n1	n
CS(=O)c1ccc(Oc2ccc(C(F)(F)F)cc2[N+](=O)[O-])cc1 (stereo not given)	n
O=c1c2ccccc2nc(/C=C/c2ccco2)n1Cc1ccccc1	3.01
Cc1cc(NS(=O)(=O)c2cc(Cl)cc(Cl)c2)no1	n
CCc1ccc(C2Nc3ccccc3S(=O)(=O)N2Cc2ccccc2)cc1 (stereo not given)	n
c1ccc2c(CN3CCN(Cc4ccncc4)CC3)c[nH]c2c1	n
